# Data published in PubChem BioAssay (Tox21).
# Values joined by “and” are separate entries in the source; they are usually repeats but may differ in a detail not shown here. Identical values can stand only once. Results filed as inconclusive are left out. Entries that show only a call come without a potency. Some compounds were tested as several samples or in several runs, with calls that do not always agree. Active and inactive are the calls of the source. Unless noted, calls come from the whole dose curve; as a rule, active = well fitted curve in the direction sought with a large enough effect in the repeat runs; inconclusive = weak or mixed curves; inactive = no such curve, though single readings can be large; an effect the other way counts as inactive or inconclusive.
# Key:
# [1] = biological target: Estrogen receptor beta (Homo sapiens) (UniProt Q92731); assay: qHTS assay to identify small molecule antagonists of the estrogen receptor beta (ER-beta) signaling pathway (AID 1259378; active = well fitted inhibition curve with a large enough effect in the signal ratio in the repeat runs, not every such curve was filed as active; the % refers to the signal ratio)
# Chain of Estrogen receptor beta (Homo sapiens) (Q92731 whole entry, looked up): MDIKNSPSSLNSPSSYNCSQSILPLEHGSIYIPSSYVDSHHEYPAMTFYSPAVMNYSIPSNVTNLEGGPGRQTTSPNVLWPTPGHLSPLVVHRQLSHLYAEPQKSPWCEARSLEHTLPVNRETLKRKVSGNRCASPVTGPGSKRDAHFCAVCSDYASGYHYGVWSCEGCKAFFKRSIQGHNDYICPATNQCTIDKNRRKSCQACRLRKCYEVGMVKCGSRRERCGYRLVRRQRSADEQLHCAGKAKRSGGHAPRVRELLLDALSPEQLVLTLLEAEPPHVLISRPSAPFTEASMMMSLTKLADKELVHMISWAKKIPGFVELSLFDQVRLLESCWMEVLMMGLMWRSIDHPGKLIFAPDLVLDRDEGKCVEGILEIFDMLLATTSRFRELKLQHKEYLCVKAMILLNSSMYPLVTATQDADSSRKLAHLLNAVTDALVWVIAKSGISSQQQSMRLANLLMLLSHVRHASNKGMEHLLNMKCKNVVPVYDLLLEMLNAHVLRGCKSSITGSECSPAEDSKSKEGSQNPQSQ
# Outline: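 ER-beta-UAS-bla HEK293T (GripTite) cells in 2% charcoal-stripped FBS medium were preincubated 6 hr at 37C, dosed with compound, then stimulated with 1 nM E2 (final) for 16 hr; beta-lactamase reporter read by B/G FRET fluorescence after 2 hr substrate loading.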
# [2] = qHTS assay to identify small molecule agonists of the androgen receptor (AR) signaling pathway in the presence of an antagonist - cell viability counter screen (AID 1259379); note: nearly all actives have a fitted effect of over 25% in size; note: potency is the fitted concentration of half-maximal effect
# Outline: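 Cytotoxicity is assessed by CellTiter-Fluor in MDA-kb2 cells carrying an MMTV-driven luciferase reporter. Cells receive 3.0uM nilutamide plus compounds at 15 concentrations and incubate 16 hr at 37C without CO2 before fluorescence reading.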
# [3] = qHTS assay to identify small molecule agonists of the estrogen receptor beta (ER-beta) signaling pathway - cell viability counter screen (AID 1259380); note: nearly all actives have a fitted effect of over 30% in size; note: potency is the fitted concentration of half-maximal effect
# Outline: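 Cytotoxicity is measured in parallel with the reporter screen: after 16 hr compound exposure at 37C and a 2 hr LiveBLAzer step, CellTiter-Glo is added to the same ER-beta-UAS-bla HEK293T wells and luminescence read after 30 min.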
# [4] = qHTS assay to identify small molecule antagonists of the estrogen receptor beta (ER-beta) signaling pathway - cell viability counter screen (AID 1259382); note: nearly all actives have a fitted effect of over 55% in size; note: potency is the fitted concentration of half-maximal effect
# Outline: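 Cytotoxicity counter screen multiplexed with the beta-lactamase antagonist assay: GripTite HEK293T ER-beta-bla cells were treated 16 hr with test chemicals in the presence of 1nM 17-beta-estradiol, and viability was measured by CellTiter-Glo.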
# [5] = biological target: Estrogen receptor (Homo sapiens) (UniProt P03372); assay: qHTS assay to identify small molecule agonists of the estrogen receptor alpha (ER-alpha) signaling pathway in the presence of an antagonist (AID 1259383; calls by dose curve; note: top concentration of the series differs between compounds; nearly all actives have a fitted effect of over 15% in size)
# Chain of Estrogen receptor (Homo sapiens) (P03372 whole entry, looked up): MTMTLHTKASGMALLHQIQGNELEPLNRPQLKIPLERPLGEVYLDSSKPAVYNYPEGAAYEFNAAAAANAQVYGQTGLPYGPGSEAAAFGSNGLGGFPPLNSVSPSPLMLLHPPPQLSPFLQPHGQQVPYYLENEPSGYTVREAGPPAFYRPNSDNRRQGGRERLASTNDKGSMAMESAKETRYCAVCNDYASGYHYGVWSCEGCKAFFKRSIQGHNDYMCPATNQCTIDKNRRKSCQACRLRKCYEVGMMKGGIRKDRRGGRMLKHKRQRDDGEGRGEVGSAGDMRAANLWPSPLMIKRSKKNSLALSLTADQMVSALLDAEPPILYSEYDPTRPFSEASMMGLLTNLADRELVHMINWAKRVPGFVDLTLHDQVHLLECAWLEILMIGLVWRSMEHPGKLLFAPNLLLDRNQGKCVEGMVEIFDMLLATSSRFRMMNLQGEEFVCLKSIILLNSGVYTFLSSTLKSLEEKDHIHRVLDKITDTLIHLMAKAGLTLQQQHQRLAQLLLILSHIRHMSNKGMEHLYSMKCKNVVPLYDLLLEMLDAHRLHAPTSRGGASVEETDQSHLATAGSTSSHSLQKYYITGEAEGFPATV
# Outline: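 Agonist-mode confirmation in the presence of the ER antagonist ICI-182,780 at 10.0nM final. Breast-derived VM7Luc4E2 reporter cells were exposed to compounds for 22hr, and ERE-driven luciferase was quantified by luminescence.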
# [6] = qHTS assay to identify small molecule agonists of the estrogen receptor alpha (ER-alpha) signaling pathway in the presence of an antagonist - cell viability counter screen (AID 1259386);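 note: cells exposed to compounds for 22 h at 37 °C before the viability read; nearly all actives have a fitted effect of over 30% in size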; note: potency is the fitted concentration of half-maximal effect
# Outline: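 Cytotoxicity was measured in parallel with the ERE-luciferase agonist screen, in the same wells. The cells were VM7Luc4E2, which endogenously express ER-alpha, and treatment was with compounds plus 10.0nM ICI-182,780 for 22hr.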
# [7] = biological target: Progesterone receptor (Homo sapiens) (UniProt P06401); assay: qHTS assay to identify small molecule agonists of the progesterone receptor (PR) signaling pathway (AID 1346784; calls by dose curve; note: nearly all actives have a fitted effect of over 30% in size)
# Chain of Progesterone receptor (Homo sapiens) (P06401 whole entry, looked up): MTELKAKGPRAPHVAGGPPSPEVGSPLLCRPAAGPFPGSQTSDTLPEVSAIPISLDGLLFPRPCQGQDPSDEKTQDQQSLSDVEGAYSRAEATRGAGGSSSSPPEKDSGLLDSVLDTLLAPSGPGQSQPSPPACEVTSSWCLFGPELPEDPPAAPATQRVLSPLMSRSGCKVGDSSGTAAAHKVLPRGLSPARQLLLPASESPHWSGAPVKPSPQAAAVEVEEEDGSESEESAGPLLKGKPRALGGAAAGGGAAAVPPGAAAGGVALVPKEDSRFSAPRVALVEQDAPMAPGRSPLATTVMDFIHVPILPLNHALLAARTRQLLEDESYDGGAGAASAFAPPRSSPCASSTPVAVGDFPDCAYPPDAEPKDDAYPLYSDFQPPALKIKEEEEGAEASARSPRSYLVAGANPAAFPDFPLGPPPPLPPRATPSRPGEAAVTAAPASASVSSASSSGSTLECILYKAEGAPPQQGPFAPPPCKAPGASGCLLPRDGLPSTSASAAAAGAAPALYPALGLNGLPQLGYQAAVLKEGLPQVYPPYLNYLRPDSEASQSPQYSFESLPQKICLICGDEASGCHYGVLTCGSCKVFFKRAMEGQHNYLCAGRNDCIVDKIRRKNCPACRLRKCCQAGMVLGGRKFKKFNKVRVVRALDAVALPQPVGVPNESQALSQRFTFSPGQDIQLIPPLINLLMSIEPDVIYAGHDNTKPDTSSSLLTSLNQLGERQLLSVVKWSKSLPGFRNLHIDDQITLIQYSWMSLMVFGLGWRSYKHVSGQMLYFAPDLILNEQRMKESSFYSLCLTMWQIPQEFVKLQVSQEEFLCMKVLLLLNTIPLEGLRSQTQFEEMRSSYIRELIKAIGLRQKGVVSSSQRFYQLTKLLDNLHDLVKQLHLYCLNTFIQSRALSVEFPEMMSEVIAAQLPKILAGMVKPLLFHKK
# Outline: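 Cells (PR-UAS-bla HEK 293T, GripTite) were plated in assay medium containing 2% charcoal-stripped FBS and incubated 6 hr. Test compounds in DMSO were added for 16 hr at 37C. FRET substrate was then loaded for 2 hr at room temperature before fluorescence reading.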
# [8] = biological target: Progesterone receptor (Homo sapiens) (UniProt P06401); assay: qHTS assay to identify small molecule antagonists of the progesterone receptor (PR) signaling pathway (AID 1346795; active = well fitted inhibition curve with a large enough effect in the signal ratio in the repeat runs, not every such curve was filed as active; the % refers to the signal ratio)
# Outline: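 Antagonist mode: compounds tested against 1 nM (final) promegestone stimulation in HEK293T cells expressing PR-UAS-bla reporter, 16 hr at 37C, 5% CO2; beta-lactamase activity detected via B/G FRET substrate after 2 hr at room temperature.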
# [9] = qHTS assay to identify small molecule antagonists of the progesterone receptor (PR) signaling pathway - cell viability counter screen (AID 1346798); note: series mostly up to about 92 µM; nearly all actives have a fitted effect of over 50% in size
# Outline: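 Counter screen for cytotoxicity: viability of PR-UAS-bla HEK293T cells was measured with CellTiter-Glo luminescence following 16 hr compound exposure in the presence of R5020.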
# [10] = qHTS assay to identify small molecule agonists of the progesterone receptor (PR) signaling pathway - cell viability counter screen (AID 1346799; calls by dose curve; note: nearly all actives have a fitted effect of over 45% in size; note: potency is the fitted concentration of half-maximal effect)
# Outline: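 Cells (PR-UAS-bla HEK293T) are plated at 3,000/well in 2% charcoal-stripped FBS medium, rested 6 hr, dosed and incubated 16 hr at 37C. CellTiter-Glo is then added and luminescence measured after 30 min at room temperature.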
# [11] = qHTS assay to identify small molecule antagonists of the TGF-beta/Smad signaling pathway - cell viability counter screen (AID 1346824); note: nearly all actives have a fitted effect of over 50% in size
# Outline: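 SBE-bla HEK 293T cells were plated overnight at 37 C, then given compounds in DMSO plus TGF-beta1 (added as 0.25 ng/mL solution) for 5 hr. After the bla read, CellTiter-Glo was added to the same wells and luminescence read after 30 min at room temperature.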
# [12] = qHTS assay to identify small molecule agonists of the TGF-beta/Smad signaling pathway - cell viability counter screen (AID 1346829); note: nearly all actives have a fitted effect of over 45% in size; note: potency is the fitted concentration of half-maximal effect
# Outline: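 CellTiter-Glo luminescence readout; SBE-bla HEK 293T cells, overnight plating, compound 5 hr at 37 C/5% CO2, then bla substrate 2 hr RT, then CellTiter-Glo 30 min RT.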
# [13] = qHTS assay to identify small molecule agonists of the TGF-beta/Smad signaling pathway (AID 1346859; active = well fitted activation curve with a large enough effect in the signal ratio in the repeat runs, not every such curve was filed as active; the % refers to the signal ratio; note: series mostly up to about 77 µM)
# Outline: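 Reporter line: HEK 293T with stably integrated SBE-controlled beta-lactamase. Compound exposure lasts 5 hr at 37 C and 5% CO2; substrate loading follows for 2 hr at room temperature, with emission read at 460 and 530 nm.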
# [14] = Human pregnane X receptor (PXR) small molecule agonists, qHTS cell viability counter screen (AID 1346977); note: nearly all actives have a fitted effect of over 50% in size; note: potency is the fitted concentration of half-maximal effect
# Outline: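 Cytotoxicity counter screen run in the same wells as the PXR luciferase assay, using PXR-Luc HepG2 cells in charcoal-stripped serum medium. Viability: CellTiter-Fluor fluorescence after 24hr compound treatment.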
# [15] = Caspase-3/7 induction in HepG2 cells by small molecules, qHTS assay (AID 1346978); note: nearly all actives have a fitted effect of over 15% in size
# Outline: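 Wild-type HepG2 cells (2,000/well) were settled 5 h at 37 C, 5% CO2, then exposed to compounds in DMSO for 17 h. Caspase-3/7 activity was read by luminescence 30 min after adding Caspase-Glo 3/7 reagent at room temperature.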
# [16] = biological target: Androgen receptor (Homo sapiens) (UniProt P10275); assay: qHTS assay to identify small molecule agonists of the androgen receptor (AR) signaling pathway in the presence of an antagonist (AID 1259381; calls by dose curve; note: nearly all actives have a fitted effect of over 15% in size)
# Chain of Androgen receptor (Homo sapiens) (P10275 whole entry, looked up): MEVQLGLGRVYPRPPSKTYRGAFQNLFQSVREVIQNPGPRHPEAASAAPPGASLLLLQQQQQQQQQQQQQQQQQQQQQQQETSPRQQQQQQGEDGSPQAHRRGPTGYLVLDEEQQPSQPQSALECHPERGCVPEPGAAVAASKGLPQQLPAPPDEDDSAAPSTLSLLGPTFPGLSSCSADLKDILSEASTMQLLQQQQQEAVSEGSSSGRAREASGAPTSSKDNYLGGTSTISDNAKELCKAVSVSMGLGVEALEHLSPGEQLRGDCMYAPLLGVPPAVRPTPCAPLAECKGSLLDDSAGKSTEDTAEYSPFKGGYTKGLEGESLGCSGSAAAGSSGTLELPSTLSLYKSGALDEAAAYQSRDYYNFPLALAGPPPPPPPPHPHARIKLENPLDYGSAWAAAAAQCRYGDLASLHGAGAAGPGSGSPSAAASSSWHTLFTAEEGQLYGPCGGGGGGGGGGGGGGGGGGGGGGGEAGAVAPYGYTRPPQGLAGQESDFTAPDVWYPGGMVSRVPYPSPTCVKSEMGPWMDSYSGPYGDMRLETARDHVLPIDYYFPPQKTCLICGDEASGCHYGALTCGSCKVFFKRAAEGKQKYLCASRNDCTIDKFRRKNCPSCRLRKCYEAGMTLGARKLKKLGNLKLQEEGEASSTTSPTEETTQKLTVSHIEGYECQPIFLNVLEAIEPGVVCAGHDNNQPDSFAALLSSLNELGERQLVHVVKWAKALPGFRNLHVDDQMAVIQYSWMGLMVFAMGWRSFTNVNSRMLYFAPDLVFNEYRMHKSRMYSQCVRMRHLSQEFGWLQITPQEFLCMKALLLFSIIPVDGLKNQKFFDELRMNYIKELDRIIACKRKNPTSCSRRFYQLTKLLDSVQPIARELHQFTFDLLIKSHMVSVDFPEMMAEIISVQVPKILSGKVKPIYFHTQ
# Outline: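 Agonist-mode confirmation screen: human MDA-kb2 cells stably expressing luciferase under an MMTV promoter bearing AR and GR response elements, co-treated with 3.0uM nilutamide (final). Luminescence measured after 16hr compound incubation.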
# [17] = qHTS assay to identify small molecule agonists or antagonists of the thyroid stimulating hormone receptor (TSHR) signaling pathway - wild type cell line counter screen (AID 1259384; calls by dose curve)
# Outline: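 Wild-type HEK293 cells were plated 18 h at 37 C/5% CO2, pin-dosed with compound plus Ro20-1724 medium, held 30 min at room temperature, then given cAMP-d2 and anti-cAMP-cryptate; fluorescence was read after 1 h. Fifteen concentrations, triplicate.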
# [18] = biological target: Thyrotropin receptor (Homo sapiens) (UniProt P16473); assay: qHTS assay to identify small molecule antagonists of the thyroid stimulating hormone receptor (TSHR) signaling pathway (AID 1259385; calls by dose curve; note: nearly all actives have a fitted effect of over 20% in size)
# Chain of Thyrotropin receptor (Homo sapiens) (P16473 whole entry, looked up): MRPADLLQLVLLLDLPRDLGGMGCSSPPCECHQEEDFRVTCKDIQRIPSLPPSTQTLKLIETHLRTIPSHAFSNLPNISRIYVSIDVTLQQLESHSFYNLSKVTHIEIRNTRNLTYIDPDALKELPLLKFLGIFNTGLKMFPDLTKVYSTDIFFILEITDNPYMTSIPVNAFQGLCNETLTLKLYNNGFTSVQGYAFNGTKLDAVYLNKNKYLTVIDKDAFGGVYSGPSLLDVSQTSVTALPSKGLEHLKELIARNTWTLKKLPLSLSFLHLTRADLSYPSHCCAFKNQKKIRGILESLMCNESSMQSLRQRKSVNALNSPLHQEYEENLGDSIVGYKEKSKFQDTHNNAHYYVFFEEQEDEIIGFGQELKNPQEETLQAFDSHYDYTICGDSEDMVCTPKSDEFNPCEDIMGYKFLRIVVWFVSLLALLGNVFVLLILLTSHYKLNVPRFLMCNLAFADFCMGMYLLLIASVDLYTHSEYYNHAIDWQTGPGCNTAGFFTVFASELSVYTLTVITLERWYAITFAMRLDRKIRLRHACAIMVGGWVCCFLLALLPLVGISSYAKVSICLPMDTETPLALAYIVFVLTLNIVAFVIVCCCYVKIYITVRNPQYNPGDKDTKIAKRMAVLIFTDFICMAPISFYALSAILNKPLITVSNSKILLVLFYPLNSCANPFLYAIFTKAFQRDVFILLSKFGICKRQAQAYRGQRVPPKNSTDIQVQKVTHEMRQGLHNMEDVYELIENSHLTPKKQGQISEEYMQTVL
# Outline: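 TSHR-HEK293 cells were plated and held 18 h at 37C/5% CO2, then given compound plus Ro20-1724 and stimulated with TSH at 1.5 ng/mL final. After 30 min at room temperature, cAMP was detected with cAMP-d2/anti-cAMP-cryptate (1 h) by fluorescence.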
# [19] = biological target: Thyrotropin-releasing hormone receptor (Homo sapiens) (UniProt P34981); assay: qHTS assay to identify small molecule agonists of the thyrotropin-releasing hormone receptor (TRHR) signaling pathway (AID 1346891; calls by dose curve;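 note: HEK293 cells expressing TRHR with calcium dye readout; series mostly up to about 58 µM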)
# Chain of Thyrotropin-releasing hormone receptor (Homo sapiens) (P34981 whole entry, looked up): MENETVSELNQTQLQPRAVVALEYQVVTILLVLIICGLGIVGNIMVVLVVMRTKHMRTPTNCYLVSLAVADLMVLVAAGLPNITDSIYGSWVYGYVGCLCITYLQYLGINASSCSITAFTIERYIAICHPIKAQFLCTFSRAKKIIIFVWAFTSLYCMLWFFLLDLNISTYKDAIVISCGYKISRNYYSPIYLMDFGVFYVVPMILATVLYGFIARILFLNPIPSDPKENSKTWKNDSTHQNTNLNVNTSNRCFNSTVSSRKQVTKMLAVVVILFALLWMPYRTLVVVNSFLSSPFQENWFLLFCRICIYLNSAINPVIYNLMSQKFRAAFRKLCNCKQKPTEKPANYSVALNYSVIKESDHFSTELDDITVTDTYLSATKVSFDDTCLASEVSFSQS
# Outline: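 Cells: TRHR-Hek293, seeded and incubated 18 h. Dye loading: 2 h at 37 °C. Compound added from DMSO stock by pin tool. Read-out: kinetic calcium fluorescence over 3 min.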
# [20] = biological target: Thyrotropin-releasing hormone receptor (Homo sapiens) (UniProt P34981); assay: qHTS assay to identify small molecule antagonists of the thyrotropin-releasing hormone receptor (TRHR) signaling pathway (AID 1346877; active = well fitted inhibition curve with a large enough effect in the repeat runs, not every such curve was filed as active; note: series mostly up to about 51 µM)
# Outline: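 Antagonism is measured as suppression of the calcium response to 1 nM TRH in TRHR-HEK293 cells that have been dye-loaded for 2 h at 37 °C after overnight plating. Each compound is tested at 15 concentrations in triplicate.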
Compound,Potency [1],Potency [2],Potency [3],Potency [4],Potency [5],Potency [6],Potency [7],outcome [8],Potency [9],Potency [10],outcome [11],Potency [12],outcome [13],Potency [14],Potency [15],Potency [16],outcome [17],outcome [18],outcome [19],outcome [20]
NC(=O)c1cnccn1,inactive,inactive,inactive and 33.5 µM (active),inactive,inactive,inactive,inactive,inactive,inactive,inactive,inactive,inactive,inactive,inactive,inactive,–,–,–,–,–
c1ccc2[nH]ccc2c1,inactive,7.57 µM (active) and inactive,26.9 µM (active) and inactive,26.9 µM (active) and inactive,–,60.1 µM (active) and inactive,–,–,–,26.9 µM (active) and inactive,inactive,42.9 µM (active) and inactive,inactive,17.8 µM (active) and inactive,inactive,inactive,inactive,inactive,inactive,–
Nc1ccn([C@H]2CC[C@@H](CO)O2)c(=O)n1,inactive,inactive,inactive,inactive,inactive,inactive,–,–,inactive,inactive,inactive,inactive,inactive,inactive,inactive,–,inactive,inactive,–,–
Cc1ccccc1C(OCCN(C)C)c1ccccc1 (stereo unspecified),inactive,inactive,61.1 µM (active),inactive,inactive,inactive,inactive,inactive,–,inactive,inactive,inactive,inactive,inactive,inactive,–,inactive,inactive,–,–
NS(=O)(=O)c1cc(C(=O)O)c(NCc2ccco2)cc1Cl,–,inactive,inactive,inactive,inactive,inactive,inactive,inactive,inactive,inactive,inactive,inactive,inactive,inactive,–,–,inactive,inactive,–,–
O=S(=O)(O)c1ccc2cc(O)ccc2c1,–,inactive,inactive,inactive,–,inactive,inactive,inactive,inactive,inactive,inactive,inactive,inactive,inactive,inactive,–,–,–,inactive,–
O=C(C1CCCCC1)N1CC(=O)N2CCc3ccccc3C2C1 (stereo unspecified),–,inactive,43.2 µM (active) and inactive,inactive,–,inactive,inactive,inactive,inactive,inactive,inactive,inactive,–,inactive,inactive,–,–,–,–,–
Cc1cn([C@H]2C[C@H](N=[N+]=[N-])[C@@H](CO)O2)c(=O)[nH]c1=O,–,inactive,inactive,inactive,inactive,inactive,inactive,inactive,inactive,inactive,inactive,inactive,inactive,70.8 µM (active) and inactive,inactive,–,–,–,–,–
CCCCOC(=O)CC(CC(=O)OCCCC)(OC(C)=O)C(=O)OCCCC,inactive,inactive,inactive,inactive,–,inactive,inactive,inactive,inactive,inactive,inactive,inactive,inactive,inactive,inactive,–,–,–,–,–
O=C(c1ccccc1)c1ccccc1,–,inactive,inactive,inactive,–,inactive,inactive,inactive,inactive,inactive,–,inactive,inactive,inactive,inactive,inactive,–,–,–,–
CCOc1ccc(NC(=O)CC(C)O)cc1 (stereo unspecified),–,inactive,inactive,inactive,–,inactive,inactive,inactive,inactive,inactive,inactive,inactive,inactive,inactive,inactive,–,inactive,inactive,–,inactive
O=C(O)C(=O)O,–,inactive,inactive,inactive,–,inactive,inactive,inactive,inactive,inactive,inactive,inactive,inactive,inactive,inactive,–,inactive,inactive,–,–
Nc1ccc(S(=O)(=O)c2ccc(N)cc2)cc1,–,inactive,inactive,inactive,inactive,inactive,inactive,inactive,inactive,inactive,inactive,inactive,inactive,inactive,inactive,–,inactive,inactive,–,–
NC(=O)NC1NC(=O)NC1=O (stereo unspecified),–,inactive,inactive,inactive,–,inactive,inactive,inactive,inactive,inactive,inactive,inactive,inactive,inactive,inactive,–,inactive,inactive,–,inactive
CCC1(c2ccccc2)C(=O)NCNC1=O,inactive,inactive,inactive,inactive,–,inactive,inactive,inactive,inactive,inactive,inactive,inactive,inactive,inactive,inactive,–,inactive,inactive,–,–
COc1c2occc2cc2ccc(=O)oc12,inactive,inactive,inactive,inactive,–,inactive,inactive,inactive,inactive,inactive,inactive,inactive,inactive,inactive,inactive,–,inactive,inactive,–,–
O=C(O)c1cccc([N+](=O)[O-])c1,inactive,inactive,inactive,inactive,–,inactive,inactive,inactive,inactive,inactive,inactive,inactive,inactive,inactive,inactive,–,–,–,–,–
CCCCC(CC)COC(=O)/C=C/c1ccc(OC)cc1 (stereo unspecified),–,inactive,inactive,inactive,inactive,inactive,inactive,–,inactive,inactive,inactive,inactive,inactive,inactive,inactive,inactive,inactive,inactive,–,–
O=NO,–,inactive,inactive,inactive,–,inactive,–,–,inactive,inactive,inactive,inactive,inactive,inactive,inactive,–,inactive,inactive,–,–
